Data: paper PMC4552634, “A New Set of Chemical Starting Points with Plasmodium falciparum Transmission-Blocking Potential for Antimalarial Drug Discovery” (PLoS ONE, 2015)
The whole screen tested about 13,000 compounds, of which about 3,200 (25%) showed an effect of 50% or more. This is one part of the list.

These compounds were tested on P. falciparum stage V gametocytes. Conditions: 48 h, 5 µM; inhibitor.
Design: BacTiter-Glo ATP luminescence viability of purified stage V gametocytes in 384-well plates, per cent inhibition versus DMSO

Row | SMILES | % Inhibition
1 | NC(N)=NN=Cc1c2ccccc2c(Cl)c2cc(Cl)ccc12 [TCMDC-137903] | 96.19%
2 | Cc1cc(Nc2ccnc(-c3ccc(Cl)cc3)n2)ccn1 [TCMDC-141398] | -5.017%
3 | O=C(c1cc(OC(F)(F)F)ccc1O)N1CCN(c2ccccc2)CC1 [TCMDC-141127] | 10.35%
4 | O=C(Nc1ccc(Oc2ccccc2)cc1)N[C@H]1CCN(Cc2ccc(OCCCN3CCCCC3)cc2)C1 [TCMDC-141786] | 96.23%
5 | COc1cc(Cc2cnc(N)nc2N)ccc1Oc1ccc(N)cc1 [TCMDC-138639] | -31.17%
6 | CCc1ccc(NC(=O)N(CCCN2CCN(C)CC2)Cc2csc(-c3ccc(CNCc4ccccc4)cc3)n2)cc1 [TCMDC-141641] | 9.107%
7 | COc1ccc(NC(=O)/C=C/c2ccccc2Cl)cc1OCCN1CCC(c2nc3ccccc3[nH]2)CC1 [TCMDC-140921] | -39.17%
8 | Nc1c2ccccc2nc2ccc(-c3ccccc3)cc12 [TCMDC-132030] | 118.4%
9 | Cc1cccc(C(=O)Nc2ccnc(N3CCC(N(C)Cc4cccc(O)c4)CC3)c2)c1 [TCMDC-134963] | 14.15%
10 | CS(=O)(=O)CCNC(=O)c1ccc(-c2cc3c(Nc4ccc5c(cnn5Cc5ccccc5)c4)ncnc3cn2)o1 [TCMDC-138125] | 1.646%
11 | COc1ccc(NC(=O)Nc2ccc(-c3ccncc3)c(C(F)(F)F)c2)cc1N1CCN(C)CC1 [TCMDC-139213] | -9.659%
12 | Cc1ccc(N(CCC(=N)N)Cc2ccccc2)cc1 [TCMDC-132096] | 26.05%
13 | CCC(C)(C)n1c(C)cc2c3c(N)nc(N)nc3ccc21 [TCMDC-137307] | 10.01%
14 | COc1cc2c(c(Cl)c1OC)CCN(Cc1ccccc1)CC2c1ccc(C(N)=O)cc1 (stereo not drawn) [TCMDC-132074] | 48.86%
15 | CCCCCC(C)C(C)c1cc(O)c2c(c1)OC(C)(C)CC2=Cc1ccncc1 (stereo not drawn) [TCMDC-131746] | -25.77%
16 | CC(CCCC(=O)Nc1ccc(CC(C)NCCc2cccc(Cl)c2)cc1)NCCc1cccc(Cl)c1 (stereo not drawn) [TCMDC-139798] | 110.2%
17 | CCCc1ccc(Nc2nc(C)cc(N(CC)CCCN3CCCCC3)n2)cc1 [TCMDC-132453] | 39.01%
18 | CC[C@H](C)CNC(=O)c1ccnc(-c2ccc(CNC3Cc4ccccc4C3)cc2)c1 [TCMDC-134253] | 2.834%
19 | CCCN(CCC)S(=O)(=O)c1ccc(C(=O)Nc2nc3ccc(-c4cc(=O)[nH]c(Nc5ccccc5Cl)n4)cc3[nH]2)cc1 [TCMDC-135852] | -12.1%
20 | O=C(Cn1c(CCc2cccc(F)c2F)nc(=O)c2ccccc21)N(Cc1ccc(-c2ccc(C(F)(F)F)cc2)cc1)C1CCN(C2CCSCC2)CC1 [TCMDC-136609] | 103.4%
21 | CC12CN3CC(C)(CN(C1)C3c1cc(Br)ccc1O)C2O (stereo not drawn) [TCMDC-123838] | -31.33%
